Experimental findings from PMC7862700, “An all-to-all approach to the identification of sequence-specific readers for epigenetic DNA modifications on cytosine” are described below.

What all share (assay): DAPPL (digital affinity profiling via proximity ligation, sequencing); 10 mM Tris-HCl pH 7.5, 50 mM NaCl, 1 mM DTT, 4% glycerol, room temperature, 30 min; GST-TFs on glutathione beads, 16-mer random dsDNA library, 0.1% formaldehyde crosslink after washing; high values mean tight binding
The target in experiment [1] is T1, FEV (Homo sapiens, UniProt Q99581 1-238).
T1 sequence: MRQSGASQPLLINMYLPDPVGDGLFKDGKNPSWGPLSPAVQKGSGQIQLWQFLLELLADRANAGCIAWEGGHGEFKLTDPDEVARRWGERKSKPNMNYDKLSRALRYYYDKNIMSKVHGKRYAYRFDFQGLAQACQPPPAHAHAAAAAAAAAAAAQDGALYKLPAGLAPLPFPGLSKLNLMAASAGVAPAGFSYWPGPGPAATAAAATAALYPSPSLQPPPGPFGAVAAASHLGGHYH
Particulars: protein: recombinant; tags: N-terminal GST; dsDNA, one strand shown. The method in brief:
(§1)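 Yeast served to express human transcription factors as GST fusions, which were then captured on glutathione beads and labelled with DNA barcodes. Pooled with a tag-only sample, they were incubated with 200 nmole of a 16-mer random double-stranded DNA library for 30 min at room temperature in Tris/NaCl/DTT/glycerol buffer, washed, crosslinked with 0.1% formaldehyde, ligated by proximity, amplified by PCR and sequenced. Dividing each hexamer's read frequency for a factor by its frequency for the tag-only sample gives the binding signal.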

Experiment [2] concerns the target ETV5 (Homo sapiens, UniProt P41161 1-510). To be noted: protein: recombinant; tags: N-terminal GST; dsDNA, one strand shown. In outline:
as §1

For experiment [3], the target named is HSF1 (Homo sapiens, UniProt Q00613 1-529). Particulars: protein: recombinant; tags: N-terminal GST; chain copies: 3; dsDNA, one strand shown. The method in brief: as §1
Experiment [4] deals with T2, SPIC (Homo sapiens, UniProt Q8N5J4 1-248).
T2 sequence: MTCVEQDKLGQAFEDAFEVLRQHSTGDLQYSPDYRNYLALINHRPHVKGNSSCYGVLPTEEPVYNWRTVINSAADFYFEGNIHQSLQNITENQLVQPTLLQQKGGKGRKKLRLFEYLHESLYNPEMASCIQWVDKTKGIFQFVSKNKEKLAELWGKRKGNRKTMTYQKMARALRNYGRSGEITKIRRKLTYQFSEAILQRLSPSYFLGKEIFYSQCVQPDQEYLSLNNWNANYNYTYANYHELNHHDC
Particulars: protein: recombinant; tags: N-terminal GST; dsDNA, one strand shown. The method in brief: as §1

Experiment [5] concerns the target ELF4 (Homo sapiens, UniProt Q99607 1-663). To be noted: protein: recombinant; tags: N-terminal GST; dsDNA, one strand shown. The method in brief: as §1
For experiment [6], the target named is T3, ELK4 (Homo sapiens, UniProt P28324-2 1-405).
T3 sequence: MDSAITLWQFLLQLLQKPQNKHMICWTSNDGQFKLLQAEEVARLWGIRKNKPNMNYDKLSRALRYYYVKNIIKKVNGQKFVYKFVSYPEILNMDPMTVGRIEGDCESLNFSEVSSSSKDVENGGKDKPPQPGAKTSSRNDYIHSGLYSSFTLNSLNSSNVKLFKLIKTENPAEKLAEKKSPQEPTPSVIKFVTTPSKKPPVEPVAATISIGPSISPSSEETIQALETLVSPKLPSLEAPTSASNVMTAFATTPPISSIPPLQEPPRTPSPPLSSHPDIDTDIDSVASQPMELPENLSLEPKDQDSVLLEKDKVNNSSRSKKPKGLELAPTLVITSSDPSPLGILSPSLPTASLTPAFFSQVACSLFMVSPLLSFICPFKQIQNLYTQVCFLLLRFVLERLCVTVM
Particulars: protein: recombinant; tags: N-terminal GST; dsDNA, one strand shown. The method in brief: as §1

Experiment [7] addresses T4, ETV2 (Homo sapiens, UniProt O00321 1-342).
T4 sequence: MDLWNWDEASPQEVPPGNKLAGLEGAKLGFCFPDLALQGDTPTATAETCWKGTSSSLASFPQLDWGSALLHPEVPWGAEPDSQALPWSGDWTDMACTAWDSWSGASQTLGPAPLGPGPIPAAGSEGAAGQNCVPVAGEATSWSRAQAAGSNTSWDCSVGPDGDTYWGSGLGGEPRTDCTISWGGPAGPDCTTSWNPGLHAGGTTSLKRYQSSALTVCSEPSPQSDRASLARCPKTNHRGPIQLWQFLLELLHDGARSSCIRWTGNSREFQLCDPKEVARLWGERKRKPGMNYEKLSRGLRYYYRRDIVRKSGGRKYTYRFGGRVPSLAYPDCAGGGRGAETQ
To be noted: protein: recombinant; tags: N-terminal GST; dsDNA, one strand shown. In outline: as §1

Experiment [8] addresses T5, ELF3 (Homo sapiens, UniProt P78545 1-371).
T5 sequence: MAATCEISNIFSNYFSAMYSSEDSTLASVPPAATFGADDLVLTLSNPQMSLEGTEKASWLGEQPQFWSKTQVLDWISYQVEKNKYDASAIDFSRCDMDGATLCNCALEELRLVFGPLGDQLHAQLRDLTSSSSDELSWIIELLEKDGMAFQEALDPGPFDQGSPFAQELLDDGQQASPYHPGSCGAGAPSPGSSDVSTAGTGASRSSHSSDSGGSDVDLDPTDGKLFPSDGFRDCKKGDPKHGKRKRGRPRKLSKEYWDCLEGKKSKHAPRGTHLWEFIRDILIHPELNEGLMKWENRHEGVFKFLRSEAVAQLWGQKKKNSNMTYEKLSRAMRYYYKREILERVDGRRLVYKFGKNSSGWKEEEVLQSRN
Particulars: protein: recombinant; tags: N-terminal GST; dsDNA, one strand shown. In outline:
as §1

Experiment [9] addresses CRX (Homo sapiens, UniProt O43186 1-299). Particulars: protein: recombinant; tags: N-terminal GST; dsDNA, one strand shown. In outline: as §1
Experiment [10] addresses ETV1 (Homo sapiens, UniProt P50549 1-477). Particulars: protein: recombinant; tags: N-terminal GST; dsDNA, one strand shown. In outline:
as §1

Experiment [11] has as its target T6, ERF (Homo sapiens, UniProt P50548 1-548).
T6 sequence: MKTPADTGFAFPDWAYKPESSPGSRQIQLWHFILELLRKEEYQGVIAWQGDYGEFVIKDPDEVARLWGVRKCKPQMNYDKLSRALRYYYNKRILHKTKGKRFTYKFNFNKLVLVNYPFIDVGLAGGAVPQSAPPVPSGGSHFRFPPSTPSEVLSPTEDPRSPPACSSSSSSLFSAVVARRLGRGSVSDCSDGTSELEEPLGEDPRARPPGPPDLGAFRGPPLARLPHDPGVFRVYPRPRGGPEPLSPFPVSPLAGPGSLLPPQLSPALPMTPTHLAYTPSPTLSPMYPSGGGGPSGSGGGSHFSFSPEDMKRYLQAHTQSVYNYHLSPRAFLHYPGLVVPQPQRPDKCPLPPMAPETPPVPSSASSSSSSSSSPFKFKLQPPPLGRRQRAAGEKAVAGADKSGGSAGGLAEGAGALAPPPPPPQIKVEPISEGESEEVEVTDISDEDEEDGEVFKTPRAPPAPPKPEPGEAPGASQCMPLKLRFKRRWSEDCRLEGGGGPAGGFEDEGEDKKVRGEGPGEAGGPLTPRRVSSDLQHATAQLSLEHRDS
Particulars: protein: recombinant; tags: N-terminal GST; dsDNA, one strand shown. The method in brief: as §1

Experiment [12] deals with T7, ETV3L (Homo sapiens, UniProt Q6ZN32 1-361).
T7 sequence: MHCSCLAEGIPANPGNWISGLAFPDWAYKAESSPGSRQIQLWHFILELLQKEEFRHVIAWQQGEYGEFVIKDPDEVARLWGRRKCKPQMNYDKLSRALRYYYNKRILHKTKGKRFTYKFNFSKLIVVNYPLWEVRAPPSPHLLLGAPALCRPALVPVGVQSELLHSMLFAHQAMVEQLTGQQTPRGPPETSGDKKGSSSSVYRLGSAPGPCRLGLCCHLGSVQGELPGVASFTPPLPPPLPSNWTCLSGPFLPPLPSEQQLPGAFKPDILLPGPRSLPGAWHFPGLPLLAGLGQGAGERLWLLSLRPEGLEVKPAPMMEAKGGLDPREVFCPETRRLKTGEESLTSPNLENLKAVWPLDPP
To be noted: protein: recombinant; tags: N-terminal GST; dsDNA, one strand shown. The method in brief: as §1

The target in experiment [13] is T8, ETS2 (Homo sapiens, UniProt P15036 1-469).
T8 sequence: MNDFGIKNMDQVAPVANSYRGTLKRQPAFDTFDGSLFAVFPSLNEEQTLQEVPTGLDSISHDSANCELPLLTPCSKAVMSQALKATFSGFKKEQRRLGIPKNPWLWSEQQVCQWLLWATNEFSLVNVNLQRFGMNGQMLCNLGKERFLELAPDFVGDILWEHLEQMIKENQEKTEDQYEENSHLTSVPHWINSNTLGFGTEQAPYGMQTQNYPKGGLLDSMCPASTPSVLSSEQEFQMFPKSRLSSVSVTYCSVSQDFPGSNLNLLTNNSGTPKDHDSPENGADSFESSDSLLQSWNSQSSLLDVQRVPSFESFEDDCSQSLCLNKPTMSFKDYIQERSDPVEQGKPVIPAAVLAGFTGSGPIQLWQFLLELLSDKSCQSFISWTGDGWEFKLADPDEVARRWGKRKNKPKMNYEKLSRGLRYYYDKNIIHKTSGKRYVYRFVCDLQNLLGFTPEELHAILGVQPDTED
Particulars: protein: recombinant; tags: N-terminal GST; dsDNA, one strand shown. The method in brief:
as §1

For experiment [14], the target named is T9, SPDEF (Homo sapiens, UniProt O95238 1-335).
T9 sequence: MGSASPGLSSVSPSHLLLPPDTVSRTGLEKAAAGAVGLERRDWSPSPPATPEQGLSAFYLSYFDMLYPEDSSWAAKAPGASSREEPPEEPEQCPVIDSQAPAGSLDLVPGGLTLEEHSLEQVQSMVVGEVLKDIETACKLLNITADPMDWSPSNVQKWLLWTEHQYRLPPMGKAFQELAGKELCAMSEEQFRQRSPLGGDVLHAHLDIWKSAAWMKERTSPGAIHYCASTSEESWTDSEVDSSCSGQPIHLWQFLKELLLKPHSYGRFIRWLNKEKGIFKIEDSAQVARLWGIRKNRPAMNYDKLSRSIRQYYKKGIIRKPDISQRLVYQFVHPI
Particulars: protein: recombinant; tags: N-terminal GST; dsDNA, one strand shown. In outline: as §1

Experiment [15] deals with T10, ETV7 (Homo sapiens, UniProt Q9Y603 1-341).
T10 sequence: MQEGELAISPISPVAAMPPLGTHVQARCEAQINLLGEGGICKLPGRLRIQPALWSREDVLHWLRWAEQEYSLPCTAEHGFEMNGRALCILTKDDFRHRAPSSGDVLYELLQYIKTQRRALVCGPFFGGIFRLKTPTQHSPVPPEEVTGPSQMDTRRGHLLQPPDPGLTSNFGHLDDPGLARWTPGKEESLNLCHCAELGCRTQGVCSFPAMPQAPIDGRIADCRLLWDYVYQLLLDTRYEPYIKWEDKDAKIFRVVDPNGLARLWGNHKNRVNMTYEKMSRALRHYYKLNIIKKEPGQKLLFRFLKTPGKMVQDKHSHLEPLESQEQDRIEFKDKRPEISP
To be noted: protein: recombinant; tags: N-terminal GST; dsDNA, one strand shown. In outline:
as §1

The target in experiment [16] is T11, ELF5 (Homo sapiens, UniProt Q9UKW6-2 1-255).
T11 sequence: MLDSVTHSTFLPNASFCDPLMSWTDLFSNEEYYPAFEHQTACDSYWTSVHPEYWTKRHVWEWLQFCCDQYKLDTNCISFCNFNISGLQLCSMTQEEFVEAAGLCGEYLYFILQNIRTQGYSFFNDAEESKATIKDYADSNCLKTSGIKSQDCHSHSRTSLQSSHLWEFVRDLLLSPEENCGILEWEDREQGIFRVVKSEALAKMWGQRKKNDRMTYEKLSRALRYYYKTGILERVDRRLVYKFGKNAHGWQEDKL
To be noted: protein: recombinant; tags: N-terminal GST; dsDNA, one strand shown. The method in brief: as §1

In experiment [17] the target is T12, ETV3 (Homo sapiens, UniProt P41162-2 1-143).
T12 sequence: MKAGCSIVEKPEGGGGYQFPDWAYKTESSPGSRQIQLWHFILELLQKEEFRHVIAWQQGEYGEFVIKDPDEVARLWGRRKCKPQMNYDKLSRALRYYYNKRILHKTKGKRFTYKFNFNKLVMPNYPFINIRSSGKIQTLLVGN
To be noted: protein: recombinant; tags: N-terminal GST; dsDNA, one strand shown. The method in brief:
as §1

For experiment [18], the target named is ETV6 (Homo sapiens, UniProt P41212 1-452). Particulars: protein: recombinant; tags: N-terminal GST; dsDNA, one strand shown. The method in brief: as §1
ETV6, sequence (P41212 whole entry): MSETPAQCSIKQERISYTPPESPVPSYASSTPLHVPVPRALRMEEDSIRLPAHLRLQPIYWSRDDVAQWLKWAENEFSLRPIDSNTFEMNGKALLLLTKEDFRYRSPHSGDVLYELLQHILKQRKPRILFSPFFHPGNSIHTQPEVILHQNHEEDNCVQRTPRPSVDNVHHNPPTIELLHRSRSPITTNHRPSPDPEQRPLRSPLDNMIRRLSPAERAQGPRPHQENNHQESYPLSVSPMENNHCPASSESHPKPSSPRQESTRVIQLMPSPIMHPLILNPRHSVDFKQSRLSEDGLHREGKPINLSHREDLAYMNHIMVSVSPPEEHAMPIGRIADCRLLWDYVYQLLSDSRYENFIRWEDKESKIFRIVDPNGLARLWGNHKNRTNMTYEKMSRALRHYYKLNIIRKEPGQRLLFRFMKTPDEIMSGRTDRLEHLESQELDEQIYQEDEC

HSF1, sequence (Q00613 whole entry): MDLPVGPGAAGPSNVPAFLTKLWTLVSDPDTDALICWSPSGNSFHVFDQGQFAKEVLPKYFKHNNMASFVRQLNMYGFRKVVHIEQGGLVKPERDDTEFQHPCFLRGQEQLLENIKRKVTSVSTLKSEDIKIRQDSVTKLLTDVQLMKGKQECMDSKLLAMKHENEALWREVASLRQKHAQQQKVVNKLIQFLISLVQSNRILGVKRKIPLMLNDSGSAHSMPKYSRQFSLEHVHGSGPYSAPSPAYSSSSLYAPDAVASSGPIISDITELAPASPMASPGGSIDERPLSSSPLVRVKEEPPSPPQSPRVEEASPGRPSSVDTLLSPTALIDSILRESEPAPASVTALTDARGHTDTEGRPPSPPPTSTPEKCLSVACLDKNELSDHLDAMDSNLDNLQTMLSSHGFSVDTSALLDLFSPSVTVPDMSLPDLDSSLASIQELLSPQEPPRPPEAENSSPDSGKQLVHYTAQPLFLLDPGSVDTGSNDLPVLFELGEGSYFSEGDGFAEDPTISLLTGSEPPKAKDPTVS
CRX, sequence (O43186 whole entry): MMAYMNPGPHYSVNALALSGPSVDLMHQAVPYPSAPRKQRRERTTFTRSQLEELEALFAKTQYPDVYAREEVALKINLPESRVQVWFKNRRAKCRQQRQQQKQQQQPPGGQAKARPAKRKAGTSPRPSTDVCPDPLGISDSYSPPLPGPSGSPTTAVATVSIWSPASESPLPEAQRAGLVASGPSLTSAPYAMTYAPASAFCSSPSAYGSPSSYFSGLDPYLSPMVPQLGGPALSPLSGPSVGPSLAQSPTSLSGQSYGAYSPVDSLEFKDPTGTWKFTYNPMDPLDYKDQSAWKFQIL
ELF4, sequence (Q99607 whole entry): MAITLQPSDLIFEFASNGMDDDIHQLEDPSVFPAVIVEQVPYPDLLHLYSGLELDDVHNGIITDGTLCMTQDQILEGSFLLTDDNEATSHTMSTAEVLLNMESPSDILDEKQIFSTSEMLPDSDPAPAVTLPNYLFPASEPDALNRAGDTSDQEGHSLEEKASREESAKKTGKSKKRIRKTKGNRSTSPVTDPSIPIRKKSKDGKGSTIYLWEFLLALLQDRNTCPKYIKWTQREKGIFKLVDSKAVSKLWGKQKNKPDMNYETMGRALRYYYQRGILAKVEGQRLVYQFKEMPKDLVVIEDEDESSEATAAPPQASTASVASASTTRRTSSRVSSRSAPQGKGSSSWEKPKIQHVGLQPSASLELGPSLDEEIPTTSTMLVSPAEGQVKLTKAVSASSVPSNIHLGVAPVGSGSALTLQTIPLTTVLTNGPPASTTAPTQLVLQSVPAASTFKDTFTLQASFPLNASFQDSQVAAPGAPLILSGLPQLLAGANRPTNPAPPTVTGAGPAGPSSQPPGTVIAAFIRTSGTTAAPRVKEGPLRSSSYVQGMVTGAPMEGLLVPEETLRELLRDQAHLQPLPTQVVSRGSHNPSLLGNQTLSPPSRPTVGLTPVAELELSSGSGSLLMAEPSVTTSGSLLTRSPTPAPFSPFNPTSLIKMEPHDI
ETV1, sequence (P50549 whole entry): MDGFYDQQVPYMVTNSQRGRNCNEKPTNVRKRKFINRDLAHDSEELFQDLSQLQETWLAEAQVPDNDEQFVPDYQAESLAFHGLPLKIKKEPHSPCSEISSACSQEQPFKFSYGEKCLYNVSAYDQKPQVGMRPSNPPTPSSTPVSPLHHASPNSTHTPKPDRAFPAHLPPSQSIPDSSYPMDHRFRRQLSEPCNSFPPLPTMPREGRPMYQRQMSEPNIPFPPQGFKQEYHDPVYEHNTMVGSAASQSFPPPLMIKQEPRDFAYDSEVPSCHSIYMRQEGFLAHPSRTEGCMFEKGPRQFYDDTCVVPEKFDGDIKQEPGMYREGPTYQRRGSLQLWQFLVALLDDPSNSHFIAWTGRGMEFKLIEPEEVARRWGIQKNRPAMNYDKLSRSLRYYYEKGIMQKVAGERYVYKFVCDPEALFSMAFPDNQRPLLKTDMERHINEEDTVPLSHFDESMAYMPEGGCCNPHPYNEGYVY
ETV5, sequence (P41161 whole entry): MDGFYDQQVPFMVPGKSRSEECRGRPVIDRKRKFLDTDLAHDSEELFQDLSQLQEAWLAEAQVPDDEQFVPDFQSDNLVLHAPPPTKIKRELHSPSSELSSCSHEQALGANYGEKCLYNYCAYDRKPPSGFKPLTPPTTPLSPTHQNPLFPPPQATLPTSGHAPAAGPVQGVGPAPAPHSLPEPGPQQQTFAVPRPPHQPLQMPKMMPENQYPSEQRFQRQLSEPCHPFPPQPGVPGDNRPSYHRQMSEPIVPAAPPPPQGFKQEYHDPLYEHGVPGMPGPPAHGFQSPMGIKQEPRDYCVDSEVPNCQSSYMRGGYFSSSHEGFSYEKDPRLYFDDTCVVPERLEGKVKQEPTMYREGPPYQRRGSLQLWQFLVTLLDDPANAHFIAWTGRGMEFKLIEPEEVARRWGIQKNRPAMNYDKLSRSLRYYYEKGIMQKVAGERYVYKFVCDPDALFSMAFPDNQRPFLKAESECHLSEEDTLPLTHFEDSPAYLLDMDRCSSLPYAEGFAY

On to TTCGAA, for which the binding signal is 1.13 fold enrichment (6-mer frequency, TF over GST control) in [1]; 1.18 fold enrichment (6-mer frequency, TF over GST control) in experiment [2]; 1.93 fold enrichment (6-mer frequency, TF over GST control) in experiment [3]; 1.18 fold enrichment (6-mer frequency, TF over GST control) in [4]; 1.26 fold enrichment (6-mer frequency, TF over GST control) in experiment [5]; 1.2 fold enrichment (6-mer frequency, TF over GST control) in experiment [6]. For the same sequence, the binding signal in experiment [7] is 1.16 fold enrichment (6-mer frequency, TF over GST control); in experiment [8], 1.24 fold enrichment (6-mer frequency, TF over GST control); in experiment [9] it was 1.3 fold enrichment (6-mer frequency, TF over GST control); in [10] it was 1.1 fold enrichment (6-mer frequency, TF over GST control); in experiment [11], 1.33 fold enrichment (6-mer frequency, TF over GST control); in [12], 1.25 fold enrichment (6-mer frequency, TF over GST control). Besides, the binding signal in experiment [13] was 1.24 fold enrichment (6-mer frequency, TF over GST control); in experiment [14] it was 1.17 fold enrichment (6-mer frequency, TF over GST control); in experiment [15], 1.26 fold enrichment (6-mer frequency, TF over GST control); in experiment [16] it was 1.14 fold enrichment (6-mer frequency, TF over GST control); in [17] it was 1.03 fold enrichment (6-mer frequency, TF over GST control); in [18], 1.15 fold enrichment (6-mer frequency, TF over GST control).
